Screening data: PubChem BioAssay, National Center for Advancing Translational Sciences (NCATS)
FLuc counter = firefly luciferase modulation, counter-screen for miR-21 project. P08659. purified FLuc, Km substrates, luminescence inhibition. Potency, µM (doses to about 57.5 µM), for the others: top-dose activity change, negative = inhibition, usual class: inhibitors. actives 6.9% (n = 360,000). AID 588342;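 note: plate controls were vehicle for no effect and reference inhibitor for full effect; nearly all actives have a fitted effect of over 55% in size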
Target sequence (P08659 whole entry, looked up): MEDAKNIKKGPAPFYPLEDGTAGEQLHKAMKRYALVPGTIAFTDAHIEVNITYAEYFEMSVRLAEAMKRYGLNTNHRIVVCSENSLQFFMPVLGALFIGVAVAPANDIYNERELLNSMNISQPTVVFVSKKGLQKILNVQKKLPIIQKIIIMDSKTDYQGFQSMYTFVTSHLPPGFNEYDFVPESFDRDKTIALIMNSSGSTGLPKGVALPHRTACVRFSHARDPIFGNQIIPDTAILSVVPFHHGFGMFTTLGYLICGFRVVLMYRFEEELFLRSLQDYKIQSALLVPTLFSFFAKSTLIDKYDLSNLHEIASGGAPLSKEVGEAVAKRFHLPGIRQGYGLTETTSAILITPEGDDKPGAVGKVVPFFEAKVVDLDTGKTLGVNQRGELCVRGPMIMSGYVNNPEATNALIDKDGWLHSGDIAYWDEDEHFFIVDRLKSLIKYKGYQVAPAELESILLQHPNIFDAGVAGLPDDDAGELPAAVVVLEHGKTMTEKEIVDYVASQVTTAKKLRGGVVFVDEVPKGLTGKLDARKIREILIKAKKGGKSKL
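Purified P. pyralis luciferase (10nM final) with 10uM D-luciferin and 10uM ATP (Km levels) in 50mM Tris acetate pH 7.5, 10mM Mg acetate, 0.01% Tween-20, 0.05% BSA; qHTS 6-point titration, ~60 µM downward; luminescence read.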
KinaseGlo FLuc = Kinase-Glo luciferase inhibition (counter-screen); Q27757; Kinase-Glo luciferase, ATP luminescence, 8 min; Potency, µM (doses to about 38.3 µM), for inactives: top-dose activity change, negative = inhibition, usual class: inhibitors; actives 0.28% (n = 200,000); note: % is set by controls: 0 for no effect and ±100 for the full control effect; nearly all actives have a fitted effect of over 60% in size
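Recombinant Kinase-Glo luciferase, 10 uM ATP (linear range), luciferin; imidazole pH 7.2 / KCl / MgCl2 / Tween / BSA buffer; 8 min RT; luminescence.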
Rab9 promoter act = Rab9 promoter activation; Huh7 Rab9 promoter-luciferase reporter, luminescence, 24 h; Potency, µM (highest dose often 9.22 µM), without a hit: at the highest dose activation, negative = inhibition, most hits filed as activators; actives 2.8% (n = 320,000); note: % of control where 0% means no effect; nearly all actives have a fitted effect of over 60% in size
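Quantitative HTS format; Huh7 Rab9-luciferase reporter cells (1500/well) receive compound 2 h post-plating, incubate 24 h at 37 °C, then get luciferase reagent for 10 min before luminescence reading.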
ELG1 genotox = genotoxicity induction in ELG1-luciferase HEK293T cells; HEK293T ELG1-luciferase reporter, luminescence, 16 h; Potency, µM (top dose mostly 46 µM), for the others: top-dose activity change, positive = activation, hits mostly activators; actives 1.3% (n = 330,000); note: % of control where 0% means no effect; nearly all actives have a fitted effect of over 60% in size
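Reporter readout depends on ELG1 protein level, which increases with genetic stress. After 16 hr compound exposure at 37 °C, luciferase activity was quantified using ONE-Glo.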
SMN2 splice enh = enhancers of SMN2 splice variant expression. actives 2.8% (n = 210,000). AID 1458. Potency, µM (doses to about 46.1 µM), for inactives: at the top dose activity change, positive = activation, actives largely listed as activators. HEK293 SMN2-luciferase splicing reporter, luminescence, 30-36 h; note: % of control where 0% means no effect; nearly all actives have a fitted effect of over 55% in size
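HEK293 cells carry an SMN2 […]–luciferase reporter in which exon 7 inclusion puts luciferase in frame. Cells were plated 10-12 h before compound addition, then incubated 30-36 h at 37C. ONE-Glo luminescence was read; sodium butyrate at 4.5 mM final served as control.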
NPC1 prom act = activators of NPC1 promoter. Potency, µM (titrated, usually from 9.22 µM), for the others: top-dose activation, most hits filed as activators. Huh7 NPC1 promoter luciferase reporter, 24 h. actives 2.4% (n = 320,000); note: % of control where 0% means no effect; nearly all actives have a fitted effect of over 60% in size
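Luminescence read-out of NPC1 promoter-driven luciferase in stably transfected Huh7 cells; compounds delivered in DMSO and left 24 h at 37C, 5% CO2, qHTS titration format.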
An asterisk follows results filed as active; ? = inconclusive; . = no result given; [ ] = another dose, or the depositor's remark. Hits are enriched below; roughly 7.5% of the tested compounds scored in any of these assays. Calls come from the whole dose curve; as a rule, active = well fitted curve in the direction sought with a large enough effect; inconclusive = small, poorly fitted or top-dose-only effect, or another doubt; inactive = no such curve, though single readings can be large; an effect the other way counts as inactive or inconclusive. Potency is the fitted concentration of half-maximal effect.

SMILES	FLuc counter	KinaseGlo FLuc	Rab9 promoter act	ELG1 genotox	SMN2 splice enh	NPC1 prom act
O=C(CSCc1ccco1)c1cccs1	9.53µM*	-6.9%	1.26µM*	11.6µM*	6.8%	3.98µM*
O=C(O)CSc1nc2ccccc2s1	-16.4%	.	0.2%	0.6%	.	-2.3%
CCOc1ccc(-n2cc(-c3ccc(OC)c(OC)c3)[nH]c2=S)cc1	?	2.0%	-1.6%	2.9%	-23.9%	11.6%
COc1cccc(C2=NC(C)(C)NC(c3ccccc3O)C2)c1 (stereo not drawn)	8.49µM*	-5.0%	2.9%	1.3%	-3.8%	-2.3%
COc1cccc(N2CCN(C(=O)c3cccn3-c3nnc(N4CCCCC4)s3)CC2)c1	5.9%	.	.	.	.	.
O=[N+]([O-])c1nn(-c2ccc3c(c2)OCCO3)n(O)c1=Nc1ccccc1	12µM*	-0.9%	-37.8%	-3.6%	-109.4%	-18.0%
CCn1cnc2c1c(=O)n(CC(=O)OC(C)C(N)=O)c(=O)n2Cc1ccccc1 (stereo not drawn)	2.6%	.	4.9%	-1.5%	.	-1.9%
Nc1ccc2oc(Cc3ccc(Cl)cc3)nc2c1	?	.	.	.	-0.6%	.
COc1ccccc1NC(=O)Nc1ccc2c(c1)nnn2C	12µM*	-7.2%	3.16µM*	13µM*	?	?
Cc1ncc(CO)c2c1Oc1nc(-c3ccc(F)cc3)nc(SCC(=O)N3CCCCC3)c1C2	-1.3%	.	.	.	.	.
CCCCC1CCC(c2nc(-c3ccccn3)no2)CC1 (stereo not drawn)	2.69µM*	-6.0%	?	?	11.2µM*	?
CCn1c(SCC(=O)c2ccc(Cl)cc2)nnc1C(C)C	19µM*	2.5%	?	?	1.8%	?
Cc1cc(C)cc(C(=O)N(Cc2nc(-c3ccc(Cl)cc3)no2)C(C)C)c1	-9.3%	.	.	.	-6.0%	.
Cc1ccc2c(=O)cc(C(=O)NCc3ccccc3)oc2c1	-6.1%	.	.	.	-24.9%	.
COc1ccc2nc(N3C(=O)CNC3=S)sc2c1	2.39µM*	.	1.26µM*	20.6µM*	.	3.55µM*
Clc1ccsc1-c1csc(-c2cccnc2)n1	10.7µM*	-3.8%	?	?	13.3%	16.5%
CC(C)NC(=S)N/N=C/c1cc(Br)ccc1O	?	-0.6%	0.5%	13.7%	4.4%[1.84 µM]	0.2%
CCc1ccc(C(=O)Nc2nc(C)cs2)s1	0.953µM*	.	-16.4%	?	.	-11.9%
CCc1nn(CC(=O)NCc2cccnc2)c(=O)c2cc3occc3n12	2.7%	.	-1.4%	6.1%	.	-1.3%
Cc1sc(NC(=O)c2cccnc2)nc1-c1ccccc1	-8.3%	1.0%	0.0%	1.5%	0.7%	-1.9%
COc1ccc(C(=O)NCC(=O)OCC(=O)Nc2cc([N+](=O)[O-])ccc2F)cc1	23.9µM*	-2.9%	1.3%	11.6%	-0.6%	-1.6%
CN(C)c1ccc(/C=N/NC(=O)c2cccc(N3CCCC3=O)c2)cc1	10.7µM*	-7.6%	15.2%	9.3%	3.8%	4.1%
NNc1nc(-c2ccccc2)cs1	?	-3.2%	16.1%	?	-48.1%	14.4%
COc1ccc(CN2C(=O)CS/C2=N/N=C/c2cccs2)cc1	16.9µM*	.	11.3%	13.5%	.	-15.7%
CN(C(=O)c1cccnc1)c1nnc(-c2ccccn2)s1	19µM*	-2.1%	?	?	.	?
O=C(NCCCNC(=O)c1ccc(-c2cccc(Cl)c2)o1)c1cnccn1	-9.2%	.	6.0%	-4.4%	.	-3.2%
Cc1ccc2nc(-c3ccc(NS(=O)(=O)c4ccccc4)cc3)sc2c1	13.5µM*	-4.1%	12.5%	7.4%	2.7%[1.84 µM]	15.1%
O=C(NCc1ccco1)c1cc(=O)c2ccccc2o1	-4.0%	3.5%	-5.3%	-4.4%	1.7%	-5.6%
COc1cc(/C=C2\CC/C(=C\c3ccc(OCCO)c(OC)c3)C2=O)ccc1OCCO	-8.9%	4.5%	-1.6%	-3.7%	-24.2%	-3.1%
COc1ccc(-c2cn3nc(SCC(=O)Nc4cccc(C)c4C)ccc3n2)cc1	2.13µM*	.	.	.	.	.
